# In PubChem BioAssay AID1851 (National Center for Advancing Translational Sciences (NCATS), 2009):
# In all, about 16,000 compounds went through this assay and about 5,700 (36%) were called active. Inconclusive results (about 24%) are left out. The call rests on the fitted dose curve; in most records, active means well fitted curve in the direction sought with a large enough effect; inconclusive means small, poorly fitted or top-dose-only effect, or effect the other way; inactive means no such curve, though single readings can be large or run the other way. Some of the results follow.
# Target: Cytochrome P450 1A2 (Homo sapiens) (UniProt P05177)
# Sequence (P05177 whole entry, looked up): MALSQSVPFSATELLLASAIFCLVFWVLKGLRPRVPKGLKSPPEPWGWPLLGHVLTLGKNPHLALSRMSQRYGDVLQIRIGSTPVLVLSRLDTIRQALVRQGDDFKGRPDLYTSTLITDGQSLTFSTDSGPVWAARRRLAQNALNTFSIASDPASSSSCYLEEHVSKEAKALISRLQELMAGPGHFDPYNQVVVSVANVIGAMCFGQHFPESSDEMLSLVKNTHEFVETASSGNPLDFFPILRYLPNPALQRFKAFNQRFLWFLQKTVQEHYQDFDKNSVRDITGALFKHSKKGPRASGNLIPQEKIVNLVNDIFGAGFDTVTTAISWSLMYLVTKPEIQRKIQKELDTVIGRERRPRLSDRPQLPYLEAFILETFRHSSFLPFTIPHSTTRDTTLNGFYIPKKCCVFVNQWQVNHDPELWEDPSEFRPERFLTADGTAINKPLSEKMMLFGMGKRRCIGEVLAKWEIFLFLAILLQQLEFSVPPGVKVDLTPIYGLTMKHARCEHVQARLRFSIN
# Assay: Cytochrome panel assay with activity outcomes
# Details: recombinant CYP, pro-luciferin dealkylation, luminescence, p450-cyp1a2; series mostly up to 57.1 µM
# On the % scale 0 is the no-effect control and ±100 the full control effect.
Structure (SMILES),AC50,"activity, negative = inhibition"
Cc1cc(NC(=O)c2ccco2)ccc1-n1cnnn1,14.1 µM (active),
CS(=O)(=O)Nc1cccc(-c2cncnc2NCc2ccccc2)c1,25.1 µM (active),
O=C(OC1CCN(c2ccc([N+](=O)[O-])cc2)CC1)c1ccccc1,inactive,
Cn1c(=O)c2[nH]c(COCc3nc4c([nH]3)c(=O)n(C)c(=O)n4C)nc2n(C)c1=O,,4.47% [at 2.29 µM] (inactive)
O=C(CSc1nc2ccccc2s1)Nc1nccs1,2.24 µM (active),
Cc1cc(Br)ccc1NCc1ccccn1,1.12 µM (active),
CNC(=O)c1sc(-c2cccnc2)nc1C,14.1 µM (active),
CC(=O)Nc1ccc2nc(C3CCCCC3)[nH]c2c1,inactive,
N#Cc1cccc(-c2cc(-n3ccnc3)ncn2)c1,0.126 µM (active),
O=c1n(-c2ccccc2)c(=O)n2n1CC[C@H]1/C(=N\OCc3ccccc3)[C@H]3O[C@@H]3[C@@H](O)[C@@H]12,,-12.4% [at 11.4 µM] (inactive)
COc1ccccc1NC(=O)c1cnc2n(c1=O)CCS2,2.24 µM (active),
COc1ccccc1N1CCN(CCCCN2C(=O)c3ccccc3C2=O)CC1,inactive,
c1cncc(CNc2nc(-c3ccoc3)nc3ccccc23)c1,0.398 µM (active),
O=c1[nH][nH]c(C(F)(F)F)c1C=Nc1cccc(Cl)c1,12.6 µM (active),
Cc1ccc(CNC(=O)CN2C(=O)COc3ccc(C)cc32)cc1,3.16 µM (active),
O=C(O)C1CCC(=O)N(C2CC2)C1c1ccccc1 (centres undefined),inactive,
Oc1ccc2ccccc2c1C=NCc1c(O)ccc2ccccc12,1.58 µM (active),
Cc1ccc(C)c(-n2c(Cc3cc(=O)[nH]c(=O)[nH]3)nnc2SCC(=O)NCC2CCCO2)c1 (centres undefined),inactive,
COc1cccc(Cn2c(=O)c(-c3cccs3)nc3cncnc32)c1,5.01 µM (active),
Cn1cccc1C(=O)N1CCC2(CCCN(c3ccc(-c4ccccc4)cc3)C2)CC1,15.8 µM (active),
CCOC(=O)c1oc2ccccc2c1NC(=O)c1cc(OC)cc(OC)c1,0.794 µM (active),
N#Cc1c(NC(=O)C(F)(F)F)sc2c3c(=O)c4ccccc4c(=O)c=3oc3ccccc3c12,1 µM (active),
CC(=O)C1=C(O)C=C(c2ccco2)CC1c1ccco1 (centres undefined),5.01 µM (active),
CCOCCCNC(=O)C1CCN(S(=O)(=O)N2CC(C)CC(C)C2)CC1 (centres undefined),inactive,

Structure (SMILES),AC50,"activity, negative = inhibition"
Cc1ccc(S(=O)(=O)N[C@H](CN)C(=O)O)cc1,,-18.5% [at 2.29 µM] (inactive)
CCC1(C)Cc2c(sc3nnn(CC(=O)Nc4ccc(C)cc4)c(=O)c23)CO1 (centres undefined),14.1 µM (active),
CCCCCC/C(C)=C1/SC(=S)NC1=O,2.51 µM (active),
CCNc1ncc2nc(-c3cc(F)cc(F)c3)c(=O)n(Cc3cccs3)c2n1,5.01 µM (active),
O=C(Cc1cccs1)N1CCC(c2nc3c(nnn3Cc3ccccc3Cl)c(=O)[nH]2)CC1,6.31 µM (active),
O=c1c(-c2cccc(F)c2)nc2cncnc2n1-c1ccccc1,10 µM (active),
CN(C(=O)c1c(O)c2ccccc2n(C)c1=O)c1ccccc1,inactive,
CN(C)c1ccc(-c2cncnc2NCc2cccnc2)cc1,1 µM (active),
O=C(CCCCC(=O)Nc1c(I)cc(I)c(C(=O)O)c1I)Nc1c(I)cc(I)c(C(=O)O)c1I,,-8.15% [at 25.6 µM] (inactive)
Cc1cccc(Oc2ncc(-c3ccc(Cl)cc3)cn2)c1C,2.24 µM (active),
N/N=C1/c2ccccc2N[C@H]1OC(=O)Nc1ccccc1,0.501 µM (active),
Cc1cc(N2CCN(c3nc4ccccc4s3)CC2)n2ncnc2n1,15.8 µM (active),
Cc1c(NC(=O)NC(C)N2C(=O)C3C4C=CC(C4)C3C2=O)c(=O)n(-c2ccccc2)n1C (centres undefined),inactive,
Cc1cc(NC(=O)CSc2nnc(-c3ccccc3)n2Cc2ccco2)no1,inactive,
O=[N+]([O-])c1cccnc1N1CCCCC1,5.01 µM (active),
CC(C)C(NC(=O)C1CCCCC1)C(=O)NCc1ccccn1 (centres undefined),inactive,
CCCCOC(=S)NC(=O)c1sc2ccccc2c1Cl,2 µM (active),
CCc1ccc(NC(=O)C2CCN(S(=O)(=O)c3c(C)[nH]c(=O)[nH]c3=O)CC2)cc1,inactive,
CN(Cc1ccco1)c1ncnc2ccc(-c3cccc(NS(C)(=O)=O)c3)cc12,0.398 µM (active),
COc1ccc(CNc2ncnc3ccc(-c4cccnc4)cc23)c(OC)c1,0.398 µM (active),
Cc1cc(C)c(-c2noc(C(=O)OC(C)(C)C)c2C(=O)OC(C)(C)C)c(C)c1,inactive,
CCCN1CCC(=NNC(=O)c2ccc(Br)o2)CC1,8.91 µM (active),
CCc1ccccc1NC(=O)c1ccc(F)c(S(=O)(=O)N2CCC(C(N)=O)CC2)c1,inactive,
CC(C)(C)c1ccc(S(=O)(=O)/C=C\C#N)cc1,1.58 µM (active),

Structure (SMILES),AC50,"activity, negative = inhibition"
Cc1c(Cl)c([N+](=O)[O-])nn1CC(=O)Nc1c(C)n(C)n(-c2ccccc2)c1=O,inactive,
CCc1ccc(N(C(=O)c2csnn2)C(C(=O)NCc2ccccc2)c2ccco2)cc1 (centres undefined),inactive,
COc1ccc(N2CCN(S(=O)(=O)c3ccc4c(c3)CCCC4)CC2)c([N+](=O)[O-])c1,inactive,
COc1ccc(-c2ccc3c(n2)CCCN3C[C@H](O)CN2CCCc3nc(C)c(C)cc32)cc1,,-2.83% [at 11.4 µM] (inactive)
O=C(Nc1ccccc1N1CCOCC1)c1cnccn1,4.47 µM (active),
CCOC(=O)C(NC(C)=O)C(OC(C)=O)c1cccc(N(CCO)CCO)c1 (centres undefined),inactive,
O=C(COC(=O)c1cnccn1)NCc1ccccc1,22.4 µM (active),
CN(C)CCO[C@](C)(c1ccccc1)c1ccccn1,inactive,
O=C1[C@@H]2[C@H]3[C@H](O)[C@H](O)C/C(=N/OCc4ccccc4)[C@@H]3CC[C@H]2C(=O)N1c1ccc(F)cc1F,,4.37% [at 11.4 µM] (inactive)
COc1ccc2c(c1[N+](=O)[O-])CCC/C2=N/OC(=O)c1ccccc1SC,0.794 µM (active),
Cc1noc(C)c1C(=O)N1CCC[C@@]2(CCN(c3ncccn3)C2)C1,inactive,
c1nc(NCCN2CCOCC2)c2cc(-c3ccc4c(c3)OCO4)ccc2n1,2.51 µM (active),
O=C(O)C1CCN(c2c([N+](=O)[O-])cc(C(F)(F)F)cc2[N+](=O)[O-])CC1,inactive,
CC[C@H](C)[C@@H]1O[C@]2(CC[C@@H]1C)C[C@H]1C[C@H](CC=C(C)[C@@H](O[C@H]3C[C@H](OC)[C@H](O[C@H]4C[C@H](OC)[C@H](O)[C@H](C)O4)[C@H](C)O3)[C@@H](C)C=CC=C3CO[C@@H]4[C@@H](O)C(C)=C[C@H](C(=O)O1)[C@@]34O)O2,inactive,
COc1ccc(CNc2nc(-c3cccc(NS(C)(=O)=O)c3)nc3ccccc23)c(OC)c1,15.8 µM (active),
COc1ccc(CCNC(=O)c2nnn(CC(=O)Nc3ccccc3C)c2N)cc1OC,inactive,
CC1(C)Cc2c(ccc3ccccc23)C(=O)N1,3.55 µM (active),
C=CC(C)(C)c1[nH]c2ccccc2c1C1=C(O)C(=O)C(c2c[nH]c3c(CC=C(C)C)cccc23)=C(O)C1=O,25.1 µM (active),
COCc1nc2c([nH]1)c(=O)n(C)c(=O)n2CC(C)C,12.6 µM (active),
CCCN(C(=O)Cc1nc(N)n[nH]1)C1(C(=O)Nc2ccccc2C)CCCCC1,inactive,
COC(=O)c1c(C)nc2ccccc2c1C(=O)O,inactive,
CC(C)=CCC1=C(OCC(=O)O)C(=O)c2ccccc2C1=O,0.501 µM (active),
C[C@@]1(C(=O)O)CCC[C@@H]1C(=O)O,,-9.8% [at 2.29 µM] (inactive)
Cc1cccc(OCCSCc2nc3ccccc3[nH]2)c1,2.24 µM (active),

Structure (SMILES),AC50,"activity, negative = inhibition"
COc1ccc(-c2c(C)oc3c(CN4CCN(CCO)CC4)c(O)ccc3c2=O)cc1OC,inactive,
C=CC[C@@H]1C=C[C@@H](O/N=C\[C@@H](OC)[C@H](C)/C=C\CC(=O)OC)[C@@H](CO)O1,,-0.319% [at 11.4 µM] (inactive)
CCOc1ccc(-n2c(=O)[nH]cc(C(=O)N3CCCc4ccccc43)c2=O)cc1,inactive,
COc1cccc(/C=N/NC(=O)C(=O)NCc2cccnc2)c1,inactive,
O=C(NCc1ccccn1)c1cc(-c2ccccc2Cl)on1,3.55 µM (active),
O=C(CC1C(=O)NCCN1C(=S)Nc1ccccc1)Nc1ccc2c(c1)OCCO2 (centres undefined),inactive,
COCCn1c(=O)c(-c2cccs2)nc2cnc(N3CCN(C)CC3)nc21,15.8 µM (active),
Cc1ccccc1C(=O)c1c[nH]c(C(=O)NCc2cccs2)c1,10 µM (active),
CCC(C)(C)n1nnnc1C(C(C)C)N(Cc1ccco1)Cc1cc2cc3c(cc2[nH]c1=O)OCO3 (centres undefined),14.1 µM (active),
CC1(C)CC(=O)C2=C(C1)N(Cc1ccccc1)C(=O)C2(O)C(F)(F)F (centres undefined),inactive,
CN1CCC(=C2c3ccccc3CC(=O)c3sccc32)CC1,inactive,
CCC/C=C(\CCC)C(NS(=O)(=O)c1ccc(C(F)(F)F)cc1)c1ccc(C(=O)OC)cc1 (centres undefined),inactive,
CCSc1ncc(/C=N/Nc2ccc(F)cc2)n1C,2.82 µM (active),
c1cncc(-c2nc(NCc3cccs3)c3ccccc3n2)c1,0.316 µM (active),
CCC(=O)[C@@]1(C)[C@H](C)C[C@@H]2[C@@H]3CCC4=CC(=O)C=C[C@@]4(C)[C@H]3[C@H](O)C[C@]21C,inactive,
Cc1nc2ncnn2c(C)c1CCC(=O)NCc1ccco1,inactive,
COc1ccc(/C=C(/C#N)C(=O)Nc2cc(C)ccc2C)cc1C(=O)O,inactive,
Cc1nc2nc[nH]n2c(=O)c1NC(=O)CC12CC3CC(CC(C3)C1)C2,inactive,
CCCCc1[nH]c(=O)c(C#N)c2c1CCCC2,5.01 µM (active),
Cn1cc(-c2nc3cnc(N4CCNCC4)nc3n(-c3ccccc3)c2=O)c2ccccc21,15.8 µM (active),
Cc1ccc(OC(=O)c2ccc(N3CCOCC3)c([N+](=O)[O-])c2)cc1,inactive,
N=C(N)SCCN,inactive,
